Data on 36 compounds can be found in PubChem BioAssay.
Further: test concentration not given here.

One experiment in a line: JC-1 mitochondrial signal, unstimulated myeloma cells – cell-based, JC-1 fluorescence, RPMI8226, 24 h, 100 nL compound, profiling panel (AID 1169). The conditions noted are these: JC-1 mitochondrial potential fluorescence, higher = more signal.
`COCCCNC(=O)[C@@]1(Sc2ccc(C)cc2)CC(=O)N(C2CCCCC2)[C@@H]1c1ccc(CO)cc1` displayed a z-score of 0.855. Still for that read-out and setting: to `[N-]=[N+]=Nc1ccccc1[C@H]1OC(c2ccc(OCCCO)cc2)=N[C@@]1(Cc1ccccc1)C(=O)N1CCCCC1` belongs -1.15. Compound `CC(C)OC(=O)C=C1C[C@@H](c2ccc(C(F)(F)F)cc2)O[C@@H](c2ccc(C(F)(F)F)cc2)O1` showed a z-score of -0.478. The same measure, in the same setting: to `[N-]=[N+]=Nc1ccccc1[C@@H]1OC(c2ccc(OCCCO)cc2)=N[C@]1(Cc1ccccc1)C(=O)NCC(O)CO` (some centres undefined) belongs -1.15; to `[N-]=[N+]=Nc1ccccc1C[C@]1(C(N)=O)N=C(c2ccc(OCCCO)cc2)O[C@H]1c1ccccc1N=[N+]=[N-]`, -1.21; to `C[C@@H]1NC(=O)[C@@]23C(=O)N[C@@H](Cc4ccccc4)C2[C@H](C)[C@@]2(C)O[C@H]2C3/C=C/C/C=C\CNC(=O)[C@@H]2CCCN2C1=O` (some centres undefined), 0.632. On the same count and under the same terms, with `COCCCNC(=O)[C@]1(CCS(=O)(=O)c2ccccc2)N=C(c2ccc(OCCCO)cc2)O[C@@H]1c1ccccc1N=[N+]=[N-]` the figure was -0.986; with `O=C1OCCC/C=C\[C@H]2OC34C=CCN(CCN5CCOCC5)C(=O)[C@H]3N(CCCCCCO)C(=O)[C@@H]4C12` (some centres undefined), 0.0622.

The nature of the next experiment: JC-1 mitochondrial signal, unstimulated MM1S myeloma – cell-based, JC-1 fluorescence, 24 h, 100 nL compound, profiling panel (AID 1170). As to conditions: MM1S mitochondrial potential, higher = more signal.
Compound `[N-]=[N+]=NCc1ccccc1C[C@@]1(C(=O)N2CCCCC2)N=C(c2ccc(OCCCO)cc2)O[C@@H]1c1ccccc1` came in with a z-score of -2.34. Same read-out and setting: to `O=C1O[C@@H](c2ccccc2)[C@@H](c2ccccc2)N2[C@@H](c3ccc(OCCO)cc3)[C@]3(C(=O)Nc4ccccc43)[C@@H](C(=O)O)[C@H]12` belongs -1.13. On the same count and under the same terms, to `CC(CO)N1C(=O)[C@@H]2[C@H]3C(=O)OCC=C[C@H]3OC23C=CCN(C(C)(C)C)C(=O)[C@@H]13` (some centres undefined) belongs 0.0965. On the same count and under the same terms, with `CN1C(=O)C2C=CC(C(O)c3cccc4ccccc34)N(N3CCCCC3)C2C1=O` (centres undefined) the figure was -0.382.

`CN(C)C(=O)[C@]1(CCS(=O)(=O)c2ccccc2)N=C(c2ccc(OCCCO)cc2)O[C@@H]1c1ccccc1N=[N+]=[N-]` yielded a z-score of -0.809.

As to `COC(=O)[C@@]1(Cc2ccc(F)cc2)[C@H]2c3cc(C(=O)N4CCCC4)n(CCc4ccc(O)c(O)c4)c3C[C@H]2CN1C(=O)c1ccccc1`, the z-score was -1.59.

In the case of `CN(C)CCCNC(=O)[C@@]1(c2ccc([N+](=O)[O-])cc2)CC(=O)N(CC23CC4CC(CC(C4)C2)C3)[C@@H]1c1ccc(CO)cc1I`, the z-score is -2.37.

With `Cc1cc(C)c(C(O)C2C=CC3C(=O)NC(=O)C3N2Nc2ccc(Cl)cc2Cl)c(C)c1` (centres undefined), the z-score is -0.44. The compound `COCCOC(=O)N1C(=O)[C@@]2(c3cc(C#CC4=CCCCC4)ccc31)[C@H](c1ccc(OCCO)cc1)N1[C@H](c3ccccc3)[C@H](c3ccccc3)OC(=O)[C@H]1[C@@H]2C(=O)N1CCN(c2ncccn2)CC1` displayed a z-score of -1.01. The same measure, in the same setting: with `C=CCC(OC(C)=O)[C@@H]1[C@@H](N(Cc2ccc(-c3ccccc3)cc2)C(=O)Cc2ccc(F)cc2)c2cc(OCCCO)ccc2N1C(=O)Cc1ccc(OC)cc1` (some centres undefined) the figure was -0.362. Still for that read-out and setting: with `COC(=O)[C@@]1(Cc2ccc(OC)cc2)[C@H]2c3cc(C(=O)N(C)C)n(C[C@H](O)CO)c3C[C@H]2CN1C(=O)c1ccccc1` the figure was -1.03; with `Cn1cccc1C(O)C1C=CC2C(=O)NC(=O)C2N1Nc1ccc(Cl)cc1Cl` (centres undefined), 0.234. Still for that read-out and setting: to `COc1ccc([Si](C)(C)[C@@H]2[C@@H](CC(=O)N(CCO)Cc3ccccc3)O[C@]3(C(=O)N(Cc4cccc(N5C(=O)c6cccc7cccc5c67)c4)c4ccccc43)[C@H]2C)cc1` belongs -1.4. On to `Cc1ccc(S[C@]2(C(=O)NCC(F)(F)F)CC(=O)N(Cc3ccccc3C(F)(F)F)[C@@H]2c2ccc(CO)cc2I)cc1`, for which the z-score was -2.22.

In turn, `CCOc1cc(C(O)C2C=CC3C(=O)N(c4ccccc4)C(=O)C3N2Nc2ccc(C#N)cc2)ccc1O` (centres undefined) came in with a z-score of -0.443. `COCCOC(=O)N1C(=O)[C@@]2(c3ccccc31)[C@H](C(=O)N1CCN(c3ncccn3)CC1)[C@H]1C(=O)O[C@H](c3ccccc3)[C@H](c3ccccc3)N1[C@@H]2c1ccc(O)cc1` came in with a z-score of 0.0963. The compound `CCCC[C@@H]1C[C@H]1[C@@H](NC(=O)c1cccs1)c1ccc(C(F)(F)F)cc1` came in with a z-score of -0.917. On the same count and under the same terms, with `COC(=O)c1ccc([C@H](NC(=O)c2ccco2)[C@]2(C)C[C@H]2C2CCCCC2)cc1` the figure was -1.12. On the same count and under the same terms, with `O[C@@H](Cc1ccccc1)[C@@H](/C=C/C1CC1)N(CC#Cc1ccccc1)Cc1cccc(Cl)c1` the figure was -1.16. Compound `N#Cc1ccc(C(O)C2C=CC3C(=O)N(c4ccccc4)C(=O)C3N2Nc2ccccc2)cc1` (centres undefined) gave a z-score of -0.482.

On to `CC(C)N1C(=O)c2ccccc2[C@@H](C(=O)NC2CC2)[C@@H]1c1ccc(CO)cc1`, for which the z-score was 0.0665.

With `COC(=O)c1nc2oc1CC[C@@H](CO)NC(=O)N(C)Cc1cnnn1C[C@H](Cc1ccccc1)NC2=O`, the z-score is -0.511. Same read-out and setting: to `C=CCNC(=O)[C@@H]1[C@H]2C(=O)O[C@H](c3ccccc3)[C@H](c3ccccc3)N2[C@H](c2ccc(O)cc2)[C@@]12C(=O)N(C(=O)OCCOC)c1ccc(C#CC3(O)CCCCCC3)cc12` belongs -0.432; to `O=C1C=C(c2ccccc2)C(=O)c2ccc([C@H]3Oc4ccccc4S(=O)(=O)N4CCC[C@@H]34)cc21`, -2.69; to `C=C(COC)/C(=C/C[C@H](OC(C)=O)c1ccc(OCCO)cc1)c1cc(C(=O)OC)ccc1OC`, -0.444. Same read-out and setting: with `CC(C)[Si](C#C[Si](C(C)C)(C(C)C)C(C)C)(O[C@H](C)c1cn([C@H](CO)Cc2ccccc2)nn1)C(C)C` the figure was -0.156. As to `CC1CC/C=C\[C@H]2OC34C=CCN(C(C)C)C(=O)[C@H]3N(CCCCCCO)C(=O)[C@@H]4C2C(=O)O1` (some centres undefined), the z-score was -1.04. Still for that read-out and setting: with `CC1CC/C=C\[C@H]2OC34C=CCN(c5ccc(Cl)cc5)C(=O)[C@H]3N(CCCCCO)C(=O)[C@]4(C)C2C(=O)O1` (some centres undefined) the figure was 1.27; with `COCCCNC(=O)[C@@]1(Sc2ccc(C)cc2)CC(=O)N(C2CCCCC2)[C@@H]1c1ccc(CO)cc1`, 0.2. Still for that read-out and setting: to `[N-]=[N+]=Nc1ccccc1[C@H]1OC(c2ccc(OCCCO)cc2)=N[C@@]1(Cc1ccccc1)C(=O)N1CCCCC1` belongs -2.77; to `CC(C)OC(=O)C=C1C[C@@H](c2ccc(C(F)(F)F)cc2)O[C@@H](c2ccc(C(F)(F)F)cc2)O1`, -1.02; to `[N-]=[N+]=Nc1ccccc1[C@@H]1OC(c2ccc(OCCCO)cc2)=N[C@]1(Cc1ccccc1)C(=O)NCC(O)CO` (some centres undefined), -0.318. On to `[N-]=[N+]=Nc1ccccc1C[C@]1(C(N)=O)N=C(c2ccc(OCCCO)cc2)O[C@H]1c1ccccc1N=[N+]=[N-]`, for which the z-score is -0.825. On the same count and under the same terms, to `C[C@@H]1NC(=O)[C@@]23C(=O)N[C@@H](Cc4ccccc4)C2[C@H](C)[C@@]2(C)O[C@H]2C3/C=C/C/C=C\CNC(=O)[C@@H]2CCCN2C1=O` (some centres undefined) belongs -0.0219; to `COCCCNC(=O)[C@]1(CCS(=O)(=O)c2ccccc2)N=C(c2ccc(OCCCO)cc2)O[C@@H]1c1ccccc1N=[N+]=[N-]`, -0.754. `O=C1OCCC/C=C\[C@H]2OC34C=CCN(CCN5CCOCC5)C(=O)[C@H]3N(CCCCCCO)C(=O)[C@@H]4C12` (some centres undefined) displayed a z-score of -0.955.
